# Screening data deposited in PubChem BioAssay by National Center for Advancing Translational Sciences (NCATS).
# ASM inhibitor: inhibitors of human secretory acid sphingomyelinase. P17405. placental ASM, HMU-PC fluorogenic substrate, 60 min. Potency, µM (highest dose often 57.5 µM), for inactives: top-dose activity change, negative = inhibition, hits mostly inhibitors. hit rate 0.006% among 340,000. AID 504937; also: potency is read from the fitted curve at half-maximal effect
# Target sequence (P17405 47-631 limits assumed): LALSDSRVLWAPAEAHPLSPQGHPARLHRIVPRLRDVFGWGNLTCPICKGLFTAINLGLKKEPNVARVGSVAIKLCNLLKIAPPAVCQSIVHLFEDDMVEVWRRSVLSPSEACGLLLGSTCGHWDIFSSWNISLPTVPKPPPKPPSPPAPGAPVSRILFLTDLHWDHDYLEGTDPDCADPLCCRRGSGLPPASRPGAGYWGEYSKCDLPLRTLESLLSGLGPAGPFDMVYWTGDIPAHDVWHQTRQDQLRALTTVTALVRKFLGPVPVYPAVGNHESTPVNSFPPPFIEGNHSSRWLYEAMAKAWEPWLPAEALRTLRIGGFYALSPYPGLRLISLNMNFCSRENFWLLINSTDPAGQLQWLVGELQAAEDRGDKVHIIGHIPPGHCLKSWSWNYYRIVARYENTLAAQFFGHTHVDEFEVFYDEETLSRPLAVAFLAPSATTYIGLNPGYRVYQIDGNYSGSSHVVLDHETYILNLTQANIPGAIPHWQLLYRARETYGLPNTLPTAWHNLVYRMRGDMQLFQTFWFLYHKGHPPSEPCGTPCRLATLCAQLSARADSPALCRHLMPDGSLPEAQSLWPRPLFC
#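 Fluorescence read-out (Ex 386 nm, Em 447 nm) after stopping the reaction at pH 10. Enzyme: ASM from human placenta; substrate HMU-PC0, 9 uM final; 60 min, 37 °C. Compound preincubation 10 min, ambient temperature.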
# TGFb SMAD3 inh: inhibitors of TGF-b signaling; HepG2 CAGA-GFP TGF-b/SMAD3 reporter, GFP fluorescence, 18 h; TGF-beta stimulated, 500 pg/mL final; Potency, µM (top dose mostly 46.1 µM), for inactives: at the top dose activity, negative = inhibition, actives largely listed as inhibitors; hit rate 1.2% among 410,000; also: potency is read from the fitted curve at half-maximal effect; % is scaled to controls: 0 for no effect and ±100 for the full control effect; nearly all actives have a fitted effect of over 65% in size
#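 Read-out: total well GFP (ex488/em500-530) summed from mean per-cell fluorescence. Cells: HEPG2 CAGA-GFP, 1% FBS DMEM, 18 h at 37 degrees C with 500 pg/mL final TGF-beta. Unstimulated wells served as the full-inhibition control; stimulated DMSO wells = 0%.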
# HepG2 tox: counter-screen for TGF-b inhibitors: cytotoxicity in HepG2 cells | HepG2 CAGA-GFP viability, ATP luminescence, 18 h | Potency, µM (series often up to 46.1 µM), for the others: top-dose activity change, negative = cytotoxicity, actives largely listed as cytotoxic | hit rate 0.76% among 410,000 | AID 588856; also: potency is read from the fitted curve at half-maximal effect
#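 CellTiter-Glo luminescence gave cytotoxicity after 18 hours at 37 degrees C. The cells were HepG2 CAGA-GFP in 1% FBS DMEM, stimulated with 500 pg/mL TGF-beta after compound addition. %Activity was normalised to no-cell wells (complete cell-killing) and DMSO (no toxicity), and curves were fitted and classified.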
# DT40 TDP1 no CPT: qHTS for Inhibitors of human tyrosyl-DNA phosphodiesterase 1 (TDP1): qHTS in cells in absence of CPT. Potency, µM (top dose mostly 46.2 µM), without a hit: top-dose activity change, negative = growth inhibition, hits mostly inhibitors. DT40 Tdp1-/- hTDP1 cells, no CPT, ATP luminescence, 48 h. hit rate 15% among 420,000; also: potency is read from the fitted curve at half-maximal effect; % is scaled to controls: 0 for no effect and ±100 for the full control effect; nearly all actives have a fitted effect of over 55% in size
#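 Chicken DT40 Tdp1-/- cells complemented with human TDP1, screened without camptothecin (DMSO vehicle only), 400 cells/well. Compounds pin-transferred, cells incubated at 37 °C for at least 48 hr. Growth read as ATP-dependent luminescence (CellTiter-Glo, 30 min at RT).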
# IL-1B inflam inh: blocks inflammasome-driven IL-1 beta release; hit rate 4.7% among 360,000; AID 743279; THP-1 LPS/ATP IL-1B secretion, AlphaLISA, 16 h; hits give low values; activity change, % at 57.5 µM; in the data active = activity change below about -50%; inconclusive = mostly about -30% to -49%; also: % is scaled to controls: 0 for no effect and ±100 for the full control effect
#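 Secreted IL-1B measured by AlphaLISA bead assay after 16 h compound exposure of THP-1 cells; compounds (final up to 57.5 uM) added 1 h before LPS (250 ng/mL) and ATP (1.25 mM) stimulation; lower signal means less secretion.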
# TDP1 cell CPT: DT40-hTDP1 cell growth loss with CPT. hit rate 12% among 420,000. Potency, µM (series often up to 46.2 µM), without a hit: at the highest dose activity change, negative = growth inhibition, most hits filed as inhibitors. AID 686979. chicken DT40 Tdp1-/-;hTDP1 cells + 20 nM CPT, ATP luminescence, 48 h; also: potency is read from the fitted curve at half-maximal effect; % is scaled to controls: 0 for no effect and ±100 for the full control effect; nearly all actives have a fitted effect of over 55% in size
#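 Cell growth measured by CellTiter-Glo luminescence after a minimum 48 h, 37 C compound exposure with 20 nM CPT in Tdp1-knockout DT40 cells stably expressing hTDP1, seeded 400/well; qHTS titration format.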
# * marks the source's active call; other numbers are inactive results; i = inactive; ? = inconclusive; nt = no result given; ! = a repeat was not active; [ ] = remark or other dose. The list is not random: actives were taken first. Their share in the collection is about 19%. Unless noted, calls follow the shape of the dose curve; as a rule, active = well fitted curve in the direction sought with a large enough effect; inconclusive = small, poorly fitted or top-dose-only effect, or another doubt; inactive = no such curve, though single readings can be large; an effect the other way counts as inactive or inconclusive.
SMILES,ASM inhibitor,TGFb SMAD3 inh,HepG2 tox,DT40 TDP1 no CPT,IL-1B inflam inh,TDP1 cell CPT
CC(=O)c1sc(NC(=O)c2cc(-c3ccccc3)nn2-c2ccccc2)nc1C,4%,0%,-6%,6.5µM*,-61*,8.2µM*
O=C(Nc1ccccc1)c1cccc(S(=O)(=O)Nc2cccc(F)c2)c1,nt,?,-40%,26µM*,nt,?
CC(C)(Cc1ccccc1)/[N+]([O-])=C\c1ccccc1,0%,0%,8%,?,-9,?
C=CCNc1nc(NCc2ccc(NC(C)=O)cc2)c2sc(-c3ccccc3)cc2n1,nt,?,11µM*,9.2µM*,?,8.2µM*
CCOc1c(Cl)cc(Cl)cc1CNCCSc1nnnn1C,nt,-9%,-13%,?,nt,?
O=C(/C=C/c1ccccc1)Nc1cc(-c2nc3ccccc3o2)ccc1Cl,nt,?,10%,-25%,nt,?
CN(C)c1ccc(C(=O)NCc2ccc3c(c2)CCN3C(=O)c2ccccc2)cc1,nt,9%,-11%,?,nt,16µM*
NC(=O)c1ccc(SCC(=O)OCC(=O)NCc2ccco2)c([N+](=O)[O-])c1,4%,0%,6%,13%,14,18%
COC(=O)c1cccc(Nc2nc(-c3cccnc3)nc3ccccc23)c1,-1%,1%,-6%,9.2µM*,-22,?
COc1ccc(-c2nc3c4ccccc4n(CC(=O)N4CCN(c5ccccc5OC)CC4)c(=O)n3n2)cc1,nt,-2%,-11%,-19%,nt,?
CCOc1cc2nc(-c3ccc(OC)c(OC)c3)nc(N3CCOCC3)c2cc1OC,-2%,3%,-44%,?,-30,21µM*
CCC1=NN(C(=O)Cc2ccc(OC)cc2)C(O)(C(F)(F)F)C1 (stereo unspecified),3%,-1%,-6%,21µM*,10,29µM*
CCCN1CNc2c(c(=O)[nH]c(=S)n2CCC(C)(C)C)C1,nt,nt,nt,13µM*,nt,?
COc1ccc(C(=O)Nc2ccc(Cl)c(S(=O)(=O)N3CCOCC3)c2)cc1,-1%,-11%,-3%,?,-75*,?
Cc1cc2nc(-c3ccc[nH]c3=O)n(Cc3ccc(F)cc3)c2cc1C,125%,22%,0%,-21%,-21,-13%
Cc1cc(C)nc(/N=C(/NC(=O)c2ccccc2)Nc2ccccc2)n1,-2%,-1%,-11%,-28%,7,-12%
O=C(NCCCc1ccccc1)c1ccc(-n2cncn2)c([N+](=O)[O-])c1,-2%,2%,0%,?,11,?
C=C1c2cc3c(cc2NC(=S)N1Cc1ccccc1)OCO3,38%,0%,-5%,?,nt,16µM*
COc1cc(CN2CCOc3ccc(CN4CCC(O)(c5cccnc5)CC4)cc3C2)ccc1F,nt,nt,nt,?,nt,7%[9.04 µM]
COc1cccc2cc(C(=O)NCc3ccco3)c(=O)oc12,4%,1%,26%,-12%,-13,-3%
O=C(NCC12CC3CC(CC(C3)C1)C2)c1cc2nc(-c3ccc(Cl)cc3)cc(C(F)(F)F)n2n1,nt,10%,4%,nt,nt,nt
COc1ccc(N2CCN(C(=O)c3ccc(NC(=O)C4=CSCCO4)cc3)CC2)cc1,1%,-6%,9%,?,-4,-12%
COC(=O)CCc1sc(Nc2ccc(OC)cc2)nc1-c1ccc(OC)cc1,nt,12%,-3%,?,nt,?
COc1ccc(OC)c(/C(O)=C/C(=O)C(=O)Nc2cc(C)ccc2OC)c1,-1%,-5%,-3%,?,7,?
COc1cc(OC)cc(-c2nnc(Nc3nc4c(F)cccc4s3)o2)c1,i,-1%,2%,?,33,21µM*
SMILES,ASM inhibitor,TGFb SMAD3 inh,HepG2 tox,DT40 TDP1 no CPT,IL-1B inflam inh,TDP1 cell CPT
CCCCCCCCCCCC(=O)OC[C@@H](O)C1OC[C@H](O)[C@H]1O (stereo partly specified),nt,nt,nt,-15%,nt,7%
Cc1oc(-c2cccc(NC(=O)c3ccccn3)c2)nc1CNC(=O)C#Cc1ccccc1,nt,nt,nt,23µM*,nt,?
Cc1cccc(N(C)S(=O)(=O)c2ccc(-c3cc(C)no3)s2)c1,-5%,11µM*,-27%,0.65µM*,77,0.82µM*
CN1CCN(c2ccc(Cl)cc2NC(=O)c2nn(-c3ccccc3)c(=O)c3ccccc23)CC1,-4%,17%,-11%,9.2µM*,-18,?
COc1ccc(C(=O)c2c(-c3ccc(OC)cc3)oc3ccccc23)cc1,9%,-6%,-11%,?,-10,?
Cc1nc(COc2ccccc2Cl)sc1-c1ccnc(N)n1,-1%,12%,-32%,?,-62*,?
CC(C)[C@H](NS(=O)(=O)c1cccc(C(F)(F)F)c1)C(=O)OCC(N)=O,-2%,-3%,-5%,-15%,12,3%
O=C(Nc1ccc(Cl)c(S(=O)(=O)N2CCOCC2)c1)c1ccc(Cl)nc1,-2%,-6%,-8%,18µM*,28,?
COc1cccc(/C(C#N)=C/c2c(-c3ccc(Cl)cc3)nc3c(C)cccn23)c1,-25%,-8%,-4%,18µM*,-65*,21µM*
CCc1ccc(C(O)c2ncc(-c3ccc(C(F)(F)F)cc3)[nH]2)cc1 (stereo unspecified),nt,16µM*,-75%,?,-7,?
CCOc1ccc(OCCC(=O)N(CCC(C)C)c2c(N)n(Cc3ccccc3)c(=O)[nH]c2=O)cc1,-2%,-5%,-2%,-7%,-14,-27%
